# Results: PubChem BioAssay (NCI)
# This is part of a sample that, as a whole, favours compounds with a hit. Of some 83,000 tested, about 20% had one in any assay.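 The endpoint reported here, percent growth, reads 100 for growth as untreated, 0 for no net growth and -100 for all cells dead.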 Unmarked numbers belong to inactive results. Calls of active or inactive are those of the source. Rule for the calls: active = growth percent below 10; inactive = the rest.
# Test system: NCI/ADR-RES ovarian
# Assay: NCI-60 one-dose screen, 48 h (100 = growth as untreated, 0 = no growth, -100 = all killed)
# Details: 10 µM unless noted
row,SMILES,growth
1,C/C(=C\c1ccc(OCC(=O)O)c(Cl)c1Cl)[N+](=O)[O-],102%
2,COc1ccc(-c2cc3c(OC)c(OC)c(OC)cc3oc2=O)cc1,4.06% (active)
3,COc1ccc(Nc2ncccc2C(=O)NCc2cn(Cc3cccc(Oc4ccccc4)c3)nn2)c(OC)c1,-10% (active)
4,CC(=O)Nc1scc[n+]1Cc1ccccc1,102%
5,COc1cc2c(c(OC)c1OC)-c1ccc(N)c(=O)cc1[C@@H](NC(C)=O)CC2,75.6%
6,O=C([O][Sn]([O]C(=O)c1ccccn1)([c]1ccccc1)[c]1ccccc1)c1ccccn1,95.1%
7,COC(OC)c1ccccc1,99.4%
8,Fc1ccc(Nc2nc(NCCNc3ccnc4cc(Cl)ccc34)nc(N3CCOCC3)n2)cc1,77.8%
9,COc1ccc(-c2nc3sc(-c4cc(OC)c(OC)c(OC)c4)nn3c2/C=C2/C(=O)Nc3ccc(F)cc32)cc1,37.6%
10,Cc1ccc(S(=O)(=O)n2cc(C(=O)C(=O)Nc3ccncc3)c3ccccc32)cc1,5.21% (active)
11,COc1ccc(Nc2ncccc2C(=O)NCc2cn(Cc3cccc(Oc4ccccc4)c3)nn2)cc1,16.3%
12,CC1=C(C#N)C(=O)NC(C)C1 (centres undefined),102%
13,Cc1cc(C2=NNC(=O)Cc3cc4c(cc32)OCCO4)cc(C)c1N,-4.6% (active)
14,CCOC(=O)C1=C(C)NC(C)=C(C(=O)OCC)C1(C)C,122%
15,O=C(Nc1ccncc1)C(=O)c1cn(S(=O)(=O)c2ccc(Br)cc2)c2ccccc12,9.49% (active)
16,CC1CCC(C)N(C)C1 (centres undefined),107%
17,CCC(C)/C(=C\C#N)NCCCN/C(=C/C#N)C(C)CC (centres undefined),105%
18,CC1(c2ccc(Cl)cc2)OC(=O)CC(=O)O1,106%
19,CCN(CC)CCOc1ccc(Cl)c(C)c1,102%
20,Nc1cccc(Cl)c1N,102%
21,O=[N+]([O-])c1cc(Cl)c2[nH]c3c(Cl)cc([N+](=O)[O-])cc3c2c1,6.85% (active)
22,CSc1nc2c(c(=O)[nH]1)C(c1ccc(C)cc1)C=C(C(=O)O)N2 (centres undefined),109%
23,COc1cc(/C=C/C(=O)/C=C/c2cc(OC)c3c(c2)OCO3)cc2c1OCO2,91.2%
24,Oc1ccccc1/C=N/NC(=S)NC1CC2C=CC1C2 (centres undefined),0.723% (active)
